assay: budding yeast growth modifiers under rapamycin – strain BY4716, OD600, 96 h, primary screen (AID 1091); also: test concentration not given here; conditions: S. cerevisiae BY4716 + rapamycin, higher = more signal, called active from +8 up or from −8 down

z-score, inactive:
CCCNC(=O)[C@@]1(Sc2ccc(C)cc2)CC(=O)N(Cc2ccccc2Cl)[C@@H]1c1ccc(CO)cc1 -2.53, C[C@H]1COC(=O)[C@H](Cc2ccccc2)NC(=O)[C@@H](C)COC(=O)[C@H](Cc2ccccc2)NC1=O -0.278, CC(C)N1CC=CC23O[C@@H]4/C=C\CCCOC(=O)C4[C@H]2C(=O)N(CCO)[C@@H]3C1=O (stereo not given in full) -1.77, COC(=O)[C@@]1(Cc2ccc(OC)cc2)[C@H]2c3cc(C(=O)N(C)C)n(CCc4ccc(OC)c(Br)c4)c3C[C@H]2CN1C(=O)c1ccccc1 2.82, COCCOC(=O)N1C(=O)[C@@]2(c3cc(C#CCCO)ccc31)[C@H](c1ccc(O)cc1)N1[C@H](c3ccccc3)[C@H](c3ccccc3)OC(=O)[C@H]1[C@@H]2C(=O)Nc1nc2ccccc2s1 0.691, C=CC[C@]1(C(=O)N2CCCCC2)N=C(c2ccc(OCCCO)cc2)O[C@H]1c1ccccc1N=[N+]=[N-] 0.946, CCCC=C(CCC)[C@@H](NS(=O)(=O)c1cccc(C(F)(F)F)c1)c1ccc(C(=O)OC)cc1 -0.182, COc1ccc([Si](C)(C)[C@@H]2[C@@H](CC(=O)N(CCO)Cc3ccccc3)O[C@]3(C(=O)N(Cc4cccc(N5CCC5=O)c4)c4ccccc43)[C@H]2C)cc1 1.61, COc1cc([C@@H]2N[C@H](C(=O)O)Cc3c2[nH]c2ccccc32)cc(OC)c1OC -0.611, COCC(=C=CC[C@H](O)c1ccc(OCCO)cc1)C[C@H](O)c1ccccn1 -0.352, COCCOC(=O)N1C(=O)[C@@]2(c3cc(C#CC4(O)CCCCCC4)ccc31)[C@H](C(=O)N1CCCCCCC1)[C@H]1C(=O)O[C@H](c3ccccc3)[C@H](c3ccccc3)N1[C@@H]2c1ccc(O)cc1 0.772, C=CCC(OC(C)=O)[C@@H]1[C@@H](N(Cc2cc3ccccc3o2)C(=O)c2ccc(C)cc2)c2cc(OCCCO)ccc2N1C(=O)c1ccc2ccccc2n1 (stereo not given in full) -0.391, C=C(COC)C(=O)CC[C@H](OC(=O)c1ccccc1-c1ccccc1C(=O)O)c1cccc(OCCO)c1 -3.63, CC(C)[Si](OCC[C@H]1O[C@]2(C(=O)N(Cc3ccccc3)c3ccccc32)[C@@H](C)[C@@H]1[Si](C)(C)O)(C(C)C)C(C)C 1.24, CO[C@H]1COC(=O)CC=C[C@H](C)[C@@H](OC)COC(=O)CC=C[C@@H]1C -0.98, COCCOC(=O)N1C(=O)[C@@]2(c3cc(C#CC4=CCCCC4)ccc31)[C@H](C(=O)NC[C@H](O)c1ccccc1)[C@H]1C(=O)O[C@H](c3ccccc3)[C@H](c3ccccc3)N1[C@@H]2c1ccccc1OCCO 4.71, COc1cc2c(cc1OC)CN(C(=O)[C@H]1[C@@H]3C(=O)O[C@@H](c4ccccc4)[C@@H](c4ccccc4)N3[C@@H](c3ccc(O)cc3)[C@]13C(=O)Nc1ccc(C#CC4(O)CCCCCC4)cc13)CC2 0.695, CN(C)C(=O)[C@@]1(Cc2ccccc2N=[N+]=[N-])N=C(c2ccc(OCCCO)cc2)O[C@H]1c1ccccc1CN=[N+]=[N-] 1.62, CO[C@H]1COC(=O)[C@@H](C)COC(=O)[C@H](Cc2ccccc2)NC(=O)CC=C[C@H]1C -0.544, CC(=O)NCCCC[C@@H]1NC(=O)[C@H]2C[C@@H](C(=O)NCCCCCCN(C)C)[C@@H](c3cccc(OCCO)c3)N2C1=O -0.391, C=CCC(OC(C)=O)[C@@H]1[C@@H](N(Cc2ccc(-c3ccccc3)cc2)C(=O)c2ccc(-c3ccccc3)cc2)c2cc(OCCCO)ccc2N1C(=O)Cc1ccc(OC)cc1 (stereo not given in full) -0.253, COCCCNC(=O)[C@@H]1c2ccccc2C(=O)N(CC23CC4CC(CC(C4)C2)C3)[C@H]1c1ccc(CO)cc1 0.182, C=CCN1C(=O)[C@]2(O[C@H](CCn3cc(CCO)nn3)[C@@H]([Si](C)(C)c3ccc(OC)cc3)[C@@H]2C)c2cc(NC(=O)c3ccc(OC)cc3)ccc21 1.81, C=C(CCCC)/C(=C/C[C@@H](OC(=O)c1ccncc1)c1ccc(CO)o1)c1cnc2ccccc2c1 0.322, COC(=O)Cn1c(C(=O)N2CCCC2)cc2c1C[C@H]1CN(C(=O)c3ccccc3)[C@@](Cc3ccc(OC)cc3)(C(=O)OC)[C@@H]21 2.75
